The subject of test [1] is Plasmodium falciparum Sir2 (PF13_0152, Sir2A). Kind of test: pfSir2 binders on small-molecule microarrays, primary screen, biochemical, small-molecule microarray, 635 nm fluorescence (AID 1098).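 Also: score merges spot fluorescence intensity with its signal-to-noise ratio.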 To be noted: small-molecule microarray binding, fluorescence 635 nm; higher = more signal.
Test [2] can be described thus: small-molecule microarray binders of probe aDKK1, primary screen, biochemical, biotinylated probe, 635/667 nm fluorescence (AID 1099).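 Also: score merges 667nm spot fluorescence with signal to noise across triplicate slides.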 The settings on record: higher = more signal.
The nature of test [3]: small-molecule microarray binders of probe aCHRDL2, primary screen, biochemical, biotinylated probe, 635/667 nm fluorescence (AID 1100). The settings on record: higher = more signal.
The nature of test [4]: splicing luciferase reporter signal modulators, primary screen, spliceosome inhibition project, cell-based, HEK293, splice +/- reporter (AID 1101).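 Also: HEK293 cells carrying a splicing-competent luciferase reporter gene; test concentration not given here.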 To be noted: luminescence, 24 h, higher = more signal, called active from +8 up or from −8 down. Background: A reporter such as luciferase makes a cellular process visible.
The target of test [5] is Fibroblast growth factor 10 (Homo sapiens) (UniProt O15520). The experiment in a line: FGF10 binders on small-molecule microarrays, primary screen, biochemical, small-molecule microarray, 635 nm fluorescence (AID 1102). To be noted: FGF10 binding, fluorescence 635 nm, higher = more signal.
Chain of Fibroblast growth factor 10 (Homo sapiens) (O15520 whole entry, looked up): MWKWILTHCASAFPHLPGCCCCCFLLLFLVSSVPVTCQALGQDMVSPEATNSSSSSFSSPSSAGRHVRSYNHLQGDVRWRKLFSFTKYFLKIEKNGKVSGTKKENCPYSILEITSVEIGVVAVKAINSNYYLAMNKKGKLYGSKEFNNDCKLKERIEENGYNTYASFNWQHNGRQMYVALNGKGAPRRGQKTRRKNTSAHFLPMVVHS
For test [6], the system named is glycogen synthase kinase-3 (GSK3A per assay name; protocol says GSK3B). The experiment in a line: GSK3 binders on small-molecule microarrays, primary screen, biochemical, small-molecule microarray, 635 nm fluorescence, GSK3A (AID 1103). Also: the record names both GSK3A and GSK3B. To be noted: small-molecule microarray binding, fluorescence 635 nm; higher = more signal.
Test [7] has as its target Epidermal growth factor receptor (Homo sapiens) (UniProt P00533). Kind of test: EGFR binders on small-molecule microarrays, primary screen, biochemical, small-molecule microarray, 635 nm fluorescence (AID 1104).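 Also: score merges 667 nm emission intensity with spot signal to noise over triplicate slides.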 The settings on record: EGFR binding, higher = more signal.
In test [8] the target is Follistatin-related protein 3 (Homo sapiens) (UniProt O95633). Kind of test: FSTL3 binders on small-molecule microarrays, primary screen, biochemical, small-molecule microarray, 635 nm fluorescence (AID 1105).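 Also: score merges emission near 667 nm and signal to noise per printed spot across three slides.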 To be noted: FSTL3 binding, higher = more signal.
Chain of Follistatin-related protein 3 (Homo sapiens) (O95633 whole entry, looked up): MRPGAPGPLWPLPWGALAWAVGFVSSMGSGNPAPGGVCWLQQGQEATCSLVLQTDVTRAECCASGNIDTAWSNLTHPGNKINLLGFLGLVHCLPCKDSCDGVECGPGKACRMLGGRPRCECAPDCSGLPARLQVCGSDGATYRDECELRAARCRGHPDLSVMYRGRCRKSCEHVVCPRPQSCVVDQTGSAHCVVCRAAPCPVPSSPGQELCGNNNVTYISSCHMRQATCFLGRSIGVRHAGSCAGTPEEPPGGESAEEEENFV
The target in test [9] is Dickkopf-related protein 1 (Homo sapiens) (UniProt O94907). Kind of test: DKK1 binders on small-molecule microarrays, primary screen, biochemical, small-molecule microarray, 635 nm fluorescence scan (AID 1106).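 Also: score merges emission near 667 nm with signal to noise over three replicate slides.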 To be noted: DKK1 binding, higher = more signal.
Chain of Dickkopf-related protein 1 (Homo sapiens) (O94907 whole entry, looked up): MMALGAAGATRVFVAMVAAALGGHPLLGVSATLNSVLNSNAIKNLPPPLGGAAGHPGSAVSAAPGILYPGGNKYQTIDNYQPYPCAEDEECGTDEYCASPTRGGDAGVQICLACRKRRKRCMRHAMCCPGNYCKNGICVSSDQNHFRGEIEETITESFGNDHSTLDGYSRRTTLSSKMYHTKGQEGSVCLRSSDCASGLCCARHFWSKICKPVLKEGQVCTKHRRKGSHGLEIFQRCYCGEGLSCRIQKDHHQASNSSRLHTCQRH
Test [10] deals with Inhibin beta A chain (activin A). Kind of test: INHBA (activin A) binders on microarrays, primary screen, biochemical, small-molecule microarray, 635 nm fluorescence scan (AID 1107).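 Also: mouse activin A protein probed at 4.33 µg/mL on printed slides; score merges bound-protein fluorescence near 667 nm with spot signal-to-noise.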 The settings on record: small-molecule microarray binding, higher = more signal.
Test [11] relates to Human papillomavirus type 1a protein E7 (residues 44-93). Kind of test: HPV1a E7 fragment binders on microarrays, primary screen, biochemical, small-molecule microarray, residues 44-93, 635 nm fluorescence (AID 1108).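 Also: E7 fragment applied at 1 µg/mL in TBST for 1 h at 4 C; score combines spot fluorescence with its signal to noise ratio.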 To be noted: small-molecule microarray binding, fluorescence 635 nm; higher = more signal.
The nature of test [12]: modulators of HCV replicon luciferase signal, primary screen, HCV replication inhibitor project, Huh7 cells, luciferase reporter (AID 1109).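 Also: huh7 hepatoma cells harbouring a luciferase neomycin HCV replicon reporter; luciferase luminescence as measure of HCV replicon replication; test concentration not given here.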 To be noted: 48 h, higher = more signal. (Replicon systems follow genome replication, usually without infectious particles.)
Test [13] concerns the target Left-right determination factor 2 (Homo sapiens) (UniProt O00292). Kind of test: LEFTY2 binders on small-molecule microarrays, primary screen, biochemical, small-molecule microarray, 635 nm fluorescence scan (AID 1110). The settings on record: LEFTY2 binding, higher = more signal.
The target in test [14] is Calmodulin-1 (Homo sapiens) (UniProt P0DP23). The experiment in a line: CALM1 binders on microarrays, EGTA buffer, profiling panel, biochemical, small-molecule microarray, Cy5-labelled CALM1 (AID 1111).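 Also: labelled calmodulin applied in Tris saline Tween buffer holding calcium plus EGTA and DTT.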 The settings on record: Cy5-CALM1 binding fluorescence, higher = more signal.
For test [15] the target is unchanged. The experiment in a line: calcium-bound CALM1 binders on microarrays, profiling panel, artefact control for SMM control-protein annotation, biochemical, small-molecule microarray, Cy5-labelled CALM1, plus calcium (AID 1112).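 Also: score merges spot fluorescence with signal to noise from triplicate slides.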 To be noted: Cy5-CALM1 binding fluorescence, higher = more signal.
Test [16] can be described thus: small-molecule microarray binders of probe aWnt5a, primary screen, biochemical, biotinylated probe, 635/667 nm fluorescence (AID 1113).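 Also: score merges 667 nm fluorescence intensity with signal-to-noise per printed feature.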 The settings on record: higher = more signal.
A short description of test [17]: small-molecule microarray binders of probe aShh, primary screen, biochemical, biotinylated probe, 635/667 nm fluorescence (AID 1114).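 Also: probe is biotin-labelled aShh protein from a stem cell growth factor screen; measures binding of labelled protein to compounds printed on the slide; score merges feature fluorescence at 667 nm with signal-to-noise.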 The settings on record: higher = more signal.
Test [18] is described as follows: small-molecule microarray binders of probe aNog, primary screen, biochemical, biotinylated probe, 635/667 nm fluorescence (AID 1115).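 Also: probe is biotinylated aNog protein used at 0.15 µg/mL for 1 h at 4 C; z-score combines 667 nm fluorescence of each spot with its signal to noise.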 To be noted: higher = more signal.
Test [19] has as its target Torsin-1A-interacting protein 1 (Homo sapiens) (UniProt Q5JTV8). Kind of test: LAP1 binders from COS7 cell lysate, primary screen, small-molecule microarray, 635/667 nm fluorescence (AID 1116). The settings on record: COS7-hLAP1 lysate binding, 635 nm fluorescence, higher = more signal.
Test [20] has as its target Alpha-bungarotoxin (Bungarus multicinctus) (UniProt P60615). Kind of test: alpha-bungarotoxin binders on microarray, profiling panel, artefact control for SMM control protein annotation, biochemical, small-molecule microarray, Alexa647 label, 635/667 nm fluorescence (AID 1117). To be noted: alpha-BTX-A647 binding fluorescence, higher = more signal.

This note sets out measurements from PubChem BioAssay.

SMILES strings stand for the structures. Values joined by “and” are separate entries in the source; they are usually repeats but may differ in a detail not shown here. Equal values may be shown once. Active and inactive are the calls of the source.

Chain of Torsin-1A-interacting protein 1 (Homo sapiens) (Q5JTV8 whole entry, looked up): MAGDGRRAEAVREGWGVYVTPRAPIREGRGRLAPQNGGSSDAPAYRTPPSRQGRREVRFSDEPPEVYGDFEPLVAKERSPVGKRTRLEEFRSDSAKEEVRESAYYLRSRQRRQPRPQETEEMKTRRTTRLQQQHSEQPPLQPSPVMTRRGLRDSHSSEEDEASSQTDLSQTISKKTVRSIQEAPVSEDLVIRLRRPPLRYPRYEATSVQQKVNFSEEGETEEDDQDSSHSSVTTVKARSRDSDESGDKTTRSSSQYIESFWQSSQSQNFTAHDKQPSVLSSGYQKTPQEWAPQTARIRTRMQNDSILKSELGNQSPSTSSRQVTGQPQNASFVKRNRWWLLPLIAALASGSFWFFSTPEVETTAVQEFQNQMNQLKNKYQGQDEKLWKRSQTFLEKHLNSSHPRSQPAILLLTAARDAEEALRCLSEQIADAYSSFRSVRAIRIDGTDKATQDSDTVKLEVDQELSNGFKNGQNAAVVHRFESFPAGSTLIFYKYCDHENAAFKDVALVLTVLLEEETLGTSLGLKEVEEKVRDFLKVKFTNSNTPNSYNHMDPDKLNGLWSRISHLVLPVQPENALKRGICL
Chain of Alpha-bungarotoxin (Bungarus multicinctus) (P60615 whole entry, looked up): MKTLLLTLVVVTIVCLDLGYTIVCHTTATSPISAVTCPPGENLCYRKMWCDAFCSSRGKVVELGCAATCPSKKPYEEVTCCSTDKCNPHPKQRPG
Chain of Epidermal growth factor receptor (Homo sapiens) (P00533 whole entry, looked up): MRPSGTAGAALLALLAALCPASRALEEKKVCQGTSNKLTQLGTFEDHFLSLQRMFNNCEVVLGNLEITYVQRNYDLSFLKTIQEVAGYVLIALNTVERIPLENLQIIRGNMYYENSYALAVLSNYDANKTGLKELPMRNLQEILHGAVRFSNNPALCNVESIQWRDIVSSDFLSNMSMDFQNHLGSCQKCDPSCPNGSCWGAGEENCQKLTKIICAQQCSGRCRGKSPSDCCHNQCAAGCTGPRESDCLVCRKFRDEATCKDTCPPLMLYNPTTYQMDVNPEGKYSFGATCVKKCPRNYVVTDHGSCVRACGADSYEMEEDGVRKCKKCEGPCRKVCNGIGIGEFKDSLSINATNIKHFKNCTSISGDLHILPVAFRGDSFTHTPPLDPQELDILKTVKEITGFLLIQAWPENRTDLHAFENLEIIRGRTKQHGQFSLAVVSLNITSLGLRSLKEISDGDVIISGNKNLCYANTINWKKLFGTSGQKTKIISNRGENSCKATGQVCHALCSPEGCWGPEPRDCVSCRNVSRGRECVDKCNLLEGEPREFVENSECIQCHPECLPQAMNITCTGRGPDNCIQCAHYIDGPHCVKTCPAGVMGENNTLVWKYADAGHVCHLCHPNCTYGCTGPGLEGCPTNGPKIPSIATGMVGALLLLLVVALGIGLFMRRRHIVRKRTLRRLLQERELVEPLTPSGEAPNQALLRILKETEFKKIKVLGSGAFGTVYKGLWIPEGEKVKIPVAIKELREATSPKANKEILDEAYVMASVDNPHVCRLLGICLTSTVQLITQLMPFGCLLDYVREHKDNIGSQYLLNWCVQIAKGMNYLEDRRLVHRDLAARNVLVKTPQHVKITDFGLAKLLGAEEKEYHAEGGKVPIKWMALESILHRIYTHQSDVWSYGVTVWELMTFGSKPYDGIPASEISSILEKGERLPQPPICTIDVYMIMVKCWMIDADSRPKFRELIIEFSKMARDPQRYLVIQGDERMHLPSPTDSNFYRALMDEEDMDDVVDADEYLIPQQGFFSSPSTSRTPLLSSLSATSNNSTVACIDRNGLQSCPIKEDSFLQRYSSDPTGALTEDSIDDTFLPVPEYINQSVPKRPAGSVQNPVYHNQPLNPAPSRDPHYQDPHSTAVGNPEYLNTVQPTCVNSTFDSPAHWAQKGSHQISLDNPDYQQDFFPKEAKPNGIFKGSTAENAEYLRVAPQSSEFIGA
Chain of Left-right determination factor 2 (Homo sapiens) (O00292 whole entry, looked up): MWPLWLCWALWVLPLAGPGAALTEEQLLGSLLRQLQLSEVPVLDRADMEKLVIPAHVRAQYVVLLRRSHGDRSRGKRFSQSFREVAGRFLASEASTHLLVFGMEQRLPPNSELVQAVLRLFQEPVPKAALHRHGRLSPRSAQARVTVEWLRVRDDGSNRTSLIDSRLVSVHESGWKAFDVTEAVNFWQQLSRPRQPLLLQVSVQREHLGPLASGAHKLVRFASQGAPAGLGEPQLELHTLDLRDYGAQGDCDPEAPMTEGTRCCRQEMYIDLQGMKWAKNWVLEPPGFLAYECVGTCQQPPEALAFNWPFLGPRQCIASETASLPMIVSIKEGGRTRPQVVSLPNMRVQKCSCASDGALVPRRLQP

As to `C=CCN(CCCCC)C(=O)C1N(C(C)(C)CO)C(=O)C2C(C(=O)O)C3C=CC21O3` (stereo not given), the composite z-score in test [1] was -0.0662 and -1.13; in test [2] it was -0.706 and -0.0156; in test [3], 0.767 and 0.884; in test [5] it was -1.96 and -0.741; in test [6] it was -1.35 and -0.534; in test [7], -1.79 and -1.92. Further, the composite z-score was -1.65 and -2.06 in test [8]; -1.61 and -2.14 in [9]; -3.53 and -1.16 in [10]; -2.03 and -0.698 in [11]; -1.51 and -1.83 in [13]; -0.569 and -0.284 in [14]. Further, the composite z-score in test [15] is 0.515 and 1.07; in [16] it was -0.297 and -0.176; in test [17], -0.0626 and -0.138; in test [18], -0.0809 and 0.274; in test [19], -1.47 and -0.47; in test [20] it was -1.26 and -2.68. The z-score in test [4] is 0.507 (inactive) and 0.484 (inactive); in [12], -0.954 and -0.659.
Turning to `CO[C@@H]1COC(=O)CC=C[C@H](C)COC(=O)[C@H](C)NC(=O)CC=C[C@H]1C`, the composite z-score in [1] is 0.237; in test [2], -0.525; in [3], -0.774; in test [5], 0.754; in test [6], 0.736; in test [7], 0.715. For the same compound, the composite z-score was 0.829 in test [8]; 0.951 in test [9]; 0.249 in test [10]; -0.103 in test [11]; 0.663 in test [13]; -0.76 in test [14]. Further, the composite z-score in [15] was -0.754; in test [16], -0.13; in test [17], 0.178; in [18], -0.118; in [19], 0.542; in test [20], -0.711. Moreover, the z-score was -0.401 (inactive) in test [4] and -0.394 in [12].
Regarding `C=CCN(C(=O)C(c1cccs1)N(CCOCCO)C(=O)/C=C\C(=O)O)C(C)(C)C` (stereo not given), the composite z-score in test [1] is -1.45 and 1.17; in [2] it was -0.214 and -0.188; in test [3], 0.336 and 0.718; in [5] it was -1.34 and -1.24; in [6] it was -1.46 and -0.651; in test [7] it was -1.21 and -0.944. For the same compound, the composite z-score in test [8] is -1.64 and -1.94; in test [9], -2.14 and -2.17; in [10] it was -0.96 and -1.53; in test [11], -1.34 and -0.3; in test [13] it was -2.67 and -2.46; in test [14] it was -1.36 and -0.361. Also, the composite z-score was -0.183 and 0.48 in test [15]; -0.154 and -0.239 in test [16]; -0.174 and 0.151 in test [17]; -0.0689 and 0.106 in [18]; 0.17 and -0.417 in test [19]; -2.22 and -0.34 in [20]. The z-score was -0.0364 (inactive) and 0.0433 (inactive) in test [4]; 0.399 and -0.274 in test [12].
As for `CCOC(=O)[C@H](CC(C)C)NC(=O)CCC1CC(OC(=O)NCc2cccc3ccccc23)CC2(CCCC(COC(=O)NCc3ccccc3)O2)O1` (stereo not given in full), the composite z-score in test [1] is 0.929; in test [2], -0.299; in test [3] it was -0.103; in test [5], -0.242; in test [6] it was -0.97; in [7], -0.152. Also, the composite z-score in test [8] is -0.499; in test [9], -0.311; in test [10], 0.493; in test [11], -0.931; in [13] it was -0.0479; in [14] it was -0.195. The composite z-score in test [15] was -0.559; in [16], -0.152; in test [17], -0.282; in test [18], -0.0029; in [19], -0.61; in test [20], -0.274. Also, the z-score in test [4] is -2.18 (inactive); in test [12], -0.132.
